Screens from PubChem BioAssay.
D2 ag-1: agonists of human D2 dopamine receptor (beta-arrestin); P14416; DiscoveRx PathHunter D2 beta-arrestin, luminescence, 90 min; 100% = 57 uM dopamine signal; activation, % (test concentration not listed); hit rate 0.084% among 360,000; in the data active = activation above about 40%
Target sequence (P14416 whole entry, looked up): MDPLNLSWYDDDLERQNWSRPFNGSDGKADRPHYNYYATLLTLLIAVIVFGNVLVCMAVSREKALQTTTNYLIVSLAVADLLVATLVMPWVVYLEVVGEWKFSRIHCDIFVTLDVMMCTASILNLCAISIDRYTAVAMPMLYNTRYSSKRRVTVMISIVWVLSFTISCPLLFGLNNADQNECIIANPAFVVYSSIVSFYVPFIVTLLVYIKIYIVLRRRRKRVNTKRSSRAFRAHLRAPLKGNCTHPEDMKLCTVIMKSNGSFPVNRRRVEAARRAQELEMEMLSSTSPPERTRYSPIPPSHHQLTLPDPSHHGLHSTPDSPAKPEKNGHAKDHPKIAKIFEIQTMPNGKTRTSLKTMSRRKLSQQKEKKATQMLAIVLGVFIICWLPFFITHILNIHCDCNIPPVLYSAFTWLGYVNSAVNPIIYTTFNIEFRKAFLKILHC
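DiscoveRx PathHunter D2 beta-arrestin cells (2,100/well) attached overnight, then compound-stimulated 90 min at 37 C in HBSS/10 mM HEPES/0.1% Tween-20 buffer; beta-galactosidase complementation read by luminescence after 1 h at ambient temperature. Dopamine 57 uM final (EC100) as control.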
D2 ag-2: agonists of human D2 dopamine receptor. AID 485358. activation, % at 2 µM. HEK293 T-REx D2 cells, calcium flux agonist mode. P14416. hit rate 0.53% among 340,000;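 active = activation over 3 SD above normal in the single-dose calcium agonist read, cut at about 30% in these data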; note: 0% is about no effect
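HEK293 Trex D2 cells, tetracycline-induced, o/n 30 C 5% CO2; no-wash Ca dye, RT 30–90 min; 10-cycle baseline, 23 nl cpd added, kinetic Ca read 180 s; agonist hits = positive Ca response.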
D2 antag: antagonizes the human D2 dopamine receptor. inhibition, % at 10 µM. AID 485344. hit rate 2% among 340,000. HEK293 TREx D2 cells, calcium flux, dopamine EC80; in the data active = inhibition above about 30%; inactive = below that, where a call was filed; note: 0% is about no effect
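In this primary screen, negative modulation is detected by tracking calcium flux after an EC80 dopamine challenge in inducible HEK293 T-REx D2 cells preexposed to test compound for 180 s.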
D2 PAM-1: positively modulates the human D2 dopamine receptor allosterically; P14416; HEK293 T-REx D2, calcium flux, EC20 dopamine potentiation; potentiation, % at 10 µM; hit rate 0.34% among 340,000; AID 485347;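 active = potentiation over 3 SD above the plate norm, cut at about 30% in these data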; note: 0% is about no effect
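Cells plated with tetracycline inducer and held overnight at 30 C; calcium dye loaded 30–90 min at room temperature; baseline taken, compound added and read 180 s; EC20 dopamine then added and read 180 s.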
D2 PAM-2: human D2 receptor positive allosteric modulation | hit rate 0.23% among 360,000 | DiscoveRx D2 beta-arrestin cells, luminescence, 90 min; 100% = 57 uM dopamine signal | AID 624464 | P14416 | potentiation, % (no concentration beside the values); in the data active = potentiation above about 50%
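D2 cells co-treated with compound plus 50 nM dopamine (EC20) for 90 min at 37 deg C to detect potentiation. Beta-arrestin recruitment was read as enzyme-fragment luminescence after 1 h at ambient temperature. Full response was set by 57 uM dopamine.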
Starred values were filed as active, the others as inactive; ? = inconclusive; / = no result shown. A selection: hits, their analogues and other compounds. The true share with any hit is near 2.4%.

SMILES	D2 ag-1	D2 ag-2	D2 antag	D2 PAM-1	D2 PAM-2
CC(C)C(NC(=O)c1ccc(F)cc1)C(=O)N1CCN(C(=O)c2ccco2)CC1 (stereo not drawn)	-4	0	19	2	-4
COc1ccccc1C(=O)N/N=C/C(C)=C/c1ccccc1	3	0	75*	-13	-29
Nc1ccc2nc3c(=O)n(CCc4ccccc4)c(=O)[nH]c3nc2c1	6	95*	-45	-11	27
Cc1ccc(N=c2c([N+](=O)[O-])nn(-c3ccc4c(c3)OCCO4)n2O)cc1F	?	0	2	0	58*
CCOC(=O)C1CCC(CN(Cc2ccc(Cl)cc2)S(=O)(=O)c2ccc(Br)cc2)CC1 (stereo not drawn)	/	0	/	1	/
CC(=O)C(C(C)=O)c1c(Cl)c(O)c(O)c2c(C(=O)c3ccccc3)coc12	?	0	3	-3	103*
O=C(C1CCN(c2nnc(-n3cccc3)s2)CC1)N1CCN(Cc2ccc3c(c2)OCO3)CC1	4	71*	32*	-20	-4
CCC1(C)Cc2nc3sc(C(=O)O)c(N)c3cc2CO1 (stereo not drawn)	-1	1	37*	0	-17
CCc1ccccc1NC(=S)NC1CC2CCCC(C1)N2Cc1cccs1 (stereo not drawn)	-1	-1	72*	-23	-19
COc1ccc2noc3c2c1C(=O)c1ccccc1-3	9	/	/	/	12
c1ccc(OCCOCCN2CCc3ccccc3C2)cc1	-5	-1	65*	-25	-9
Cc1c(NC(=O)C(C)(C)Oc2ccc(Cl)cc2)cccc1-c1nc2ncccc2o1	/	1	/	-2	/
COc1cc(NS(=O)(=O)c2ccc(C)cc2)c2ncccc2c1	-7	0	-22	54*	-32
COc1ccc([N+](=O)[O-])cc1NC(=O)CCCOc1ccccc1	-3	0	2	-35	-19
CCC(C)(C)C(=O)Nc1nnc(CCc2ccccc2)s1	-1	0	44*	1	-5
CCCCN(C)CCNC(=O)c1cc(=O)[nH]c2ccc(S(=O)(=O)N3CCCCCC3)cc12	/	0	/	-9	/
O=C(Cn1c(=O)oc2cc(S(=O)(=O)N3CCCC3)ccc21)Nc1ccc(F)cc1F	/	0	/	6	/
CC(C)C[C@H]1CN([C@@H](Cc2ccccc2)CN2CCC[C@@H]2CN2C(=O)C(=O)NC[C@@H]2Cc2ccccc2)C(=O)C(=O)N1CC1CCCCC1	4	/	/	/	-1
CCCc1ccc(OCC(O)CN2CCc3ccccc3C2)cc1 (stereo not drawn)	1	/	/	/	-83
CCc1cc(C(=O)NNC(=O)CCl)sc1C	5	-1	2	9	-8
c1ccc2sc(-c3ccc4c(c3)OCO4)nc2c1	0	0	11	31*	-12
Cc1cc(C)c(NC(=O)C2CCCN(S(=O)(=O)c3c(C)noc3C)C2)c(C)c1 (stereo not drawn)	/	-1	/	30	/
COc1cccc(CN2CCN(Cc3cccc(Oc4ccccc4)c3)CC2)c1OC	-3	-1	-16	-24	-41
CCc1ccccc1NC(=O)Nc1ccc2c(c1)N(CC)C(=O)c1ccccc1S2	/	-1	/	1	/
Cc1ccn(CCNC(=O)C2CCC(=O)N(CCc3ccc(Cl)cc3)C2)n1 (stereo not drawn)	-1	0	2	35*	16
SMILES	D2 ag-1	D2 ag-2	D2 antag	D2 PAM-1	D2 PAM-2
COc1ccc(/C=C/C(=O)O/N=C(\N)c2cccnc2)cc1OC	6	-2	-6	-3	16
CC1C/C(=N/O)C(C)CN1 (stereo not drawn)	2	2	6	31*	9
CC(C)(C)NC(=O)C1c2ccccc2Oc2ccccc21	-4	0	47*	12	7
COC(=O)c1ccccc1NS(=O)(=O)c1ccc(F)cc1	-4	0	32*	44*	-10
O=C(Nc1ccccc1C(=O)N1CCCC1)c1ncoc1-c1cccc(Cl)c1	4	0	17	3	-1
CC(=O)Nc1ccc(NC(=O)Nc2cccc(Cl)c2)cc1	-5	0	16	-5	-25
Cc1ccc[n+](C(C)C(=O)Nc2ccc(C)c([N+](=O)[O-])c2)c1 (stereo not drawn)	-3	3	43*	-17	-36
